What was measured:
[1] = tested on: U-2932; experiment: growth inhibition by drug alone (1 - RLU/untreated control) (fraction); higher = stronger inhibition; details: 177Lu-lilotomab satetraxetan 0 ug/ml
Summary of the method: (§1)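 Growth inhibition was calculated from RealTime-Glo RLU against untreated no-drug wells. Values equal 1 − RLU/mean of 48 untreated no-drug wells per plate, read daily from day 3 after 1 h at 37°C. RIVA and U-2932 cells, with or without 18 h pretreatment by a radiolabelled anti-CD37 antibody conjugate (~600 MBq/mg; 0.5 µg/ml RIVA, 1 µg/ml U-2932), were washed and plated at 3,000 cells/well on compound-printed plates at 10/100 nM (RIVA) or 10/1,000 nM (U-2932).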

[2] = tested on: RIVA; experiment: as above; details: 177Lu-lilotomab satetraxetan 0 ug/ml
Summary of the method: as §1

[3] = tested on: U-2932; experiment: growth inhibition by drug plus 177Lu-lilotomab satetraxetan (1 - RLU/untreated control) (fraction); higher = stronger inhibition; details: 177Lu-lilotomab satetraxetan 1 ug/ml
Summary of the method: as §1

[4] = tested on: RIVA; experiment: as above; details: 177Lu-lilotomab satetraxetan 0.5 ug/ml
Summary of the method: as §1

| SMILES | growth inhibition by drug alone ([1]; 10 nM, time (day): 3) | growth inhibition by drug alone ([1]; 10 nM, time (day): 4) | growth inhibition by drug alone ([1]; 10 nM, time (day): 5) | growth inhibition by drug alone ([1]; 10 nM, time (day): 6) | growth inhibition by drug alone ([1]; 1000 nM, time (day): 3) | growth inhibition by drug alone ([1]; 1000 nM, time (day): 4) | growth inhibition by drug alone ([1]; 1000 nM, time (day): 5) | growth inhibition by drug alone ([1]; 1000 nM, time (day): 6) | growth inhibition by drug alone ([2]; 10 nM, time (day): 3) | growth inhibition by drug alone ([2]; 10 nM, time (day): 4) | growth inhibition by drug alone ([2]; 10 nM, time (day): 5) | growth inhibition by drug alone ([2]; 10 nM, time (day): 6) | growth inhibition by drug alone ([2]; 100 nM, time (day): 3) | growth inhibition by drug alone ([2]; 100 nM, time (day): 4) | growth inhibition by drug alone ([2]; 100 nM, time (day): 5) | growth inhibition by drug alone ([2]; 100 nM, time (day): 6) | growth inhibition by drug plus 177Lu-lilotomab satetraxetan ([3]; 10 nM, time (day): 3) | growth inhibition by drug plus 177Lu-lilotomab satetraxetan ([3]; 10 nM, time (day): 4) | growth inhibition by drug plus 177Lu-lilotomab satetraxetan ([3]; 10 nM, time (day): 5) | growth inhibition by drug plus 177Lu-lilotomab satetraxetan ([3]; 10 nM, time (day): 6) | growth inhibition by drug plus 177Lu-lilotomab satetraxetan ([3]; 1000 nM, time (day): 3) | growth inhibition by drug plus 177Lu-lilotomab satetraxetan ([3]; 1000 nM, time (day): 4) | growth inhibition by drug plus 177Lu-lilotomab satetraxetan ([3]; 1000 nM, time (day): 5) | growth inhibition by drug plus 177Lu-lilotomab satetraxetan ([3]; 1000 nM, time (day): 6) | growth inhibition by drug plus 177Lu-lilotomab satetraxetan ([4]; 10 nM, time (day): 3) | growth inhibition by drug plus 177Lu-lilotomab satetraxetan ([4]; 10 nM, time (day): 4) | growth inhibition by drug plus 177Lu-lilotomab satetraxetan ([4]; 10 nM, time (day): 5) | growth inhibition by drug plus 177Lu-lilotomab satetraxetan ([4]; 10 nM, time (day): 6) | growth inhibition by drug plus 177Lu-lilotomab satetraxetan ([4]; 100 nM, time (day): 3) | growth inhibition by drug plus 177Lu-lilotomab satetraxetan ([4]; 100 nM, time (day): 4) | growth inhibition by drug plus 177Lu-lilotomab satetraxetan ([4]; 100 nM, time (day): 5) | growth inhibition by drug plus 177Lu-lilotomab satetraxetan ([4]; 100 nM, time (day): 6) |
| --- | --- | --- | --- | --- | --- | --- | --- | --- | --- | --- | --- | --- | --- | --- | --- | --- | --- | --- | --- | --- | --- | --- | --- | --- | --- | --- | --- | --- | --- | --- | --- | --- |
| CC(=O)Nc1nc(C)c(-c2ccc(Cl)c(S(=O)(=O)NCCO)c2)s1 | 0.075 | 0.0569 | 0.00221 | -0.159 | 0.302 | 0.29 | 0.248 | 0.307 | 0.0212 | 0.026 | -0.0187 | -0.271 | -0.0771 | -0.0663 | -0.1 | -0.193 | -0.0326 | 0.00318 | 0.0521 | 0.103 | 0.423 | 0.467 | 0.424 | 0.489 | 0.348 | 0.493 | 0.527 | 0.549 | 0.317 | 0.471 | 0.448 | 0.434 |
| CN(C)CCOc1ccc(-c2nc(-c3ccncc3)c(-c3ccc4c(c3)CC/C4=N\O)[nH]2)cc1 | -0.0248 | -0.0722 | -0.0892 | 0.0453 | 0.104 | 0.0148 | 0.0221 | 0.134 | -0.226 | -0.183 | -0.167 | -0.14 | -0.788 | -0.651 | -0.644 | -0.615 | -0.0652 | -0.0236 | 0.0668 | 0.196 | 0.124 | 0.0207 | 0.0638 | 0.259 | 0.358 | 0.494 | 0.536 | 0.556 | -0.0096 | 0.315 | 0.378 | 0.441 |
| Cc1oc(S(=O)(=O)N2CCCCC2)cc1NC(=O)Nc1ccccc1 | 0.104 | 0.0184 | -0.0595 | -0.0798 | -0.0127 | 0.0108 | -0.117 | -0.249 | 0.0245 | 0.075 | -0.0191 | -0.188 | 0.0283 | 0.0927 | 0.052 | -0.0369 | 0.0412 | 0.101 | 0.11 | 0.174 | -0.0876 | 0.0154 | -0.000234 | 0.0155 | 0.422 | 0.557 | 0.585 | 0.576 | 0.511 | 0.598 | 0.601 | 0.574 |
| COc1cc(Nc2ncc(F)c(Nc3ccc4c(n3)N(COP(=O)(O)O)C(=O)C(C)(C)O4)n2)cc(OC)c1OC | -0.000834 | -0.000602 | 0.00162 | 0.0946 | 0.00804 | -0.00449 | -0.047 | -0.0248 | -0.112 | -0.134 | -0.185 | -0.286 | -0.0605 | -0.0606 | -0.107 | -0.168 | 0.0179 | 0.0218 | 0.0539 | 0.209 | -0.0117 | 0.00967 | 0.0277 | 0.162 | 0.382 | 0.517 | 0.542 | 0.553 | 0.413 | 0.448 | 0.452 | 0.437 |
| Cc1ccc(-c2csc3ncnc(SCCC(=O)O)c23)cc1 | 0.0174 | -0.014 | -0.0343 | -0.0333 | -0.00216 | -0.0356 | -0.0409 | 0.0278 | -0.135 | -0.215 | -0.266 | -0.425 | -0.333 | -0.33 | -0.376 | -0.529 | -0.0558 | -0.00644 | 0.0127 | 0.0699 | -0.0374 | 0.018 | 0.0424 | 0.16 | 0.458 | 0.495 | 0.522 | 0.525 | 0.365 | 0.436 | 0.45 | 0.472 |
| CNC(=O)c1ccccc1Sc1ccc2c(/C=C/c3ccccn3)n[nH]c2c1 [Axitinib] | -0.00761 | 0.0176 | 0.0231 | -0.0205 | 0.0126 | 0.0489 | -0.0091 | -0.0631 | -0.0928 | -0.118 | -0.216 | -0.609 | -0.116 | -0.0759 | -0.117 | -0.195 | 0.0328 | 0.0444 | 0.0505 | 0.163 | -0.0364 | 0.0807 | 0.114 | 0.196 | 0.405 | 0.507 | 0.522 | 0.533 | 0.439 | 0.479 | 0.492 | 0.484 |
| Cc1c(CCOc2ccc(C(=O)O)cc2)c2cc(Cl)ccc2n1C(c1ccccc1)c1ccccc1 | 0.00805 | -0.00114 | -0.0847 | -0.0955 | -0.0489 | -0.0693 | -0.125 | -0.133 | -0.14 | -0.201 | -0.294 | -0.473 | -0.448 | -0.454 | -0.564 | -0.758 | -0.0474 | -0.0119 | 0.00779 | 0.0213 | 0.0043 | 0.0519 | 0.061 | 0.147 | 0.505 | 0.573 | 0.594 | 0.582 | 0.296 | 0.41 | 0.419 | 0.435 |

From the supplement of paper PMC6897291
